Source: PubChem BioAssay
Shown are actives, neighbours in structure and some others; about 21% of the full set was active somewhere.
RORgamma inh: qHTS for inhibitors of ROR gamma transcriptional activity. Drosophila S2 Gal4-RORgamma UAS-luciferase reporter, 20 h. Nuclear receptor ROR-gamma (Mus musculus), P51450. 310,000 tested, 5.4% active. Potency, µM (doses to about 53.6 µM), actives largely listed as inhibitors; also: nearly all actives have a fitted effect of over 60% in size
Target sequence (P51450 whole entry, looked up, the tested form may be a part): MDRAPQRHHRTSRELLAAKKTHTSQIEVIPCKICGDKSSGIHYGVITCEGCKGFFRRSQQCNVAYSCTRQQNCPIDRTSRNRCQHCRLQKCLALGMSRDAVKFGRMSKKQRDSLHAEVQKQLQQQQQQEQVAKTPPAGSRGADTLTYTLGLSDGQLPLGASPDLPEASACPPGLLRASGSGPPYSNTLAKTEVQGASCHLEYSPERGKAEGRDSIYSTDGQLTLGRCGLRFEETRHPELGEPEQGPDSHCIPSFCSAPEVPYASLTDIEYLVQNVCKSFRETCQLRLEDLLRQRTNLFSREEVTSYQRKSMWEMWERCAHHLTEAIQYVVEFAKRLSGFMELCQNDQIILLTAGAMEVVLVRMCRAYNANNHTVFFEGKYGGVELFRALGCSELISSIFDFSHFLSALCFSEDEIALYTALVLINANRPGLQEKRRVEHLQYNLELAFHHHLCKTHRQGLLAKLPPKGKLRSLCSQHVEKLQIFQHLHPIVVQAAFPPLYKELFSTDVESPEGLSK
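Luminescence from a UAS-regulated Photinus luciferase reporter in stably transfected Drosophila Schneider cells is measured; decreased signal marks ROR gamma inhibition. Fusion expression is induced by 700 uM copper sulfate for 20 hr.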
TDP1 cell noCPT: qHTS for Inhibitors of human tyrosyl-DNA phosphodiesterase 1 (TDP1): qHTS in cells in absence of CPT | DT40 Tdp1-/- hTDP1 cells, no CPT, ATP luminescence, 48 h | 420,000 tested, 15% active | Potency, µM (series often up to 46.2 µM), usual class: inhibitors; also: nearly all actives have a fitted effect of over 55% in size
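Readout: luminescence from CellTiter-Glo after 30 min in the dark at RT. Cells: DT40 Tdp1-/- with stable hTDP1, 400/well. Exposure: compounds alone, ≥48 hr, 37 °C.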
DT40 TDP1 CPT: qHTS for Inhibitors of human tyrosyl-DNA phosphodiesterase 1 (TDP1): qHTS in cells in presence of CPT; chicken DT40 Tdp1-/-;hTDP1 cells + 20 nM CPT, ATP luminescence, 48 h; Potency, µM (series often up to 46.2 µM), hits mostly inhibitors; 420,000 tested, 12% active; AID 686979, 2013; also: nearly all actives have a fitted effect of over 55% in size
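Cell growth measured by CellTiter-Glo luminescence after a minimum 48 h, 37 C compound exposure with 20 nM CPT in Tdp1-knockout DT40 cells stably expressing hTDP1, seeded 400/well; qHTS titration format.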
ELG1 repair inh: qHTS screen for small molecules that inhibit ELG1-dependent DNA repair in human embryonic kidney (HEK293T) cells expressing luciferase-tagged ELG1; HEK293T ELG1-luciferase reporter, luminescence, 16 h; DNA damage induced by 5-fluorouridine; Potency, µM (series often up to 46.1 µM), hits mostly inhibitors; 330,000 tested, 2.3% active; AID 504467, 2011; also: nearly all actives have a fitted effect of over 55% in size
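5-Fluorouridine DNA damage + compound/DMSO, 2,000 cells/well, 16 h, 37 °C/5% CO2. ONE-Glo, 30 min RT, luminescence. Readout = decrease in reporter signal.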
Gal4-VP16 FLuc: VP16 counterscreen qHTS for inhibitors of ROR gamma transcriptional activity | Drosophila S2 Gal4-VP16 UAS-luciferase, luminescence, 20 h | Potency, µM (doses to about 53.6 µM), hits mostly inhibitors | 310,000 tested, 3.5% active | AID 2546, 2010;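 also: Gal4-VP16 expression switched on by copper sulfate through the metallothionein promoter; nearly all actives have a fitted effect of over 50% in size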
IL-1B inflam inh: qHTS for Inhibitors of Inflammasome Signaling: IL-1-beta AlphaLISA Primary Screen; THP-1 LPS/ATP IL-1B secretion, AlphaLISA, 16 h; hits give low values; activity change, % at 57.5 µM; 360,000 tested, 4.7% active; AID 743279, 2014; in the data active = activity change below about -50%; inconclusive = mostly about -30% to -49%
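THP-1 cells pretreated 1 hr with compounds (up to 57.5 uM final), then stimulated with LPS (250 ng/mL final) plus ATP (1.25 mM final); secreted IL-1B measured by AlphaLISA after 16 hr, decreased signal indicating inhibition.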
Numbers stand for hits; n = inactive; u = inconclusive; x = no result given. Unless noted, calls follow the shape of the dose curve; as a rule, active = well fitted curve in the direction sought with a large enough effect; inconclusive = small, poorly fitted or top-dose-only effect, or another doubt; inactive = no such curve, though single readings can be large; an effect the other way counts as inactive or inconclusive.

SMILES | RORgamma inh | TDP1 cell noCPT | DT40 TDP1 CPT | ELG1 repair inh | Gal4-VP16 FLuc | IL-1B inflam inh
CC(C)(C)c1ccc(S(=O)(=O)NCc2ccc(C(=O)NCc3ccccn3)cc2)cc1 | n | 18µM | 21µM | n | n | n
CCOC(=O)/C=C/C(=O)Nc1ccc(Oc2ccccc2)cc1 | u | u | u | n | n | -73
COC(=O)c1cc2ccccn2c2c(C(=O)OC)c(C(=O)OC)cc1-2 | n | u | n | u | n | n
COc1cc(CC(=O)Nc2nccs2)cc(OC)c1OC | n | n | n | n | n | n
N#CC1(c2ccccc2)CCC(NCCc2ccccc2)CC1 (configuration not stated) | n | 18µM | u | n | n | u
CC1CCCN(c2ccc(C(=O)Nc3nnc(C4CC4)s3)cc2[N+](=O)[O-])C1 (configuration not stated) | 13µM | n | n | n | u | n
COc1ccccc1NC(=O)CSc1oc(-c2ccccc2)nc1S(=O)(=O)c1ccccc1 | x | 16µM | 21µM | x | x | x
COc1ccc(CNC(=O)Cc2ccc(NC(=O)N3CCCCc4ccccc43)cc2)cc1 | x | 23.1µM | u | x | x | x
O=C(COc1ccc(Cl)c(Cl)c1)NN1C(=O)C2C(C1=O)C1C=CC2C12CC2 (configuration not stated) | n | 18µM | n | n | n | n
O=C(CCc1ccccc1)Nc1nnc(-c2ccc3c(c2)OCCO3)o1 | 6.31µM | n | n | n | u | n
CCN1CCCC1CN(Cc1cc2ccc(C)cc2[nH]c1=O)C(=S)Nc1ccc(OC)cc1 (configuration not stated) | n | 5.2µM | u | u | n | -106
O=C(NNC(=S)NC(=O)c1sc2ccccc2c1Cl)c1ccc(Cl)cc1 | 5µM | u | 18µM | u | 13µM | n
Cc1ccccc1CN1C(=O)CN(S(C)(=O)=O)CC1(C)C(=O)NC(C)C (configuration not stated) | x | n | n | x | x | u
CCCS(=O)(=O)NC(=O)C1(C)CCCN(C(=O)c2c(OC)cccc2OC)C1 (configuration not stated) | x | n | n | x | x | n
C=C1c2ccccc2O[C@H](C(=O)OCC)[C@H]1OC | x | n | n | n | x | n
Cc1ccc2[nH]c(C)cc(=O)c2c1 | n | x | x | x | n | x
NC(c1csc(NC(=O)Nc2ccc(OC(F)(F)F)cc2)n1)C1CCCCC1 (configuration not stated) | x | 9.2µM | 10.3µM | x | x | -111.8
COc1ccc(-c2nc3c4ccccc4ccn3c2Cc2cccc(F)c2)cc1OC | x | u | u | x | x | n
COC(=O)c1sc(NC(=S)NC(=O)c2cc(OC)c(OC)c(OC)c2)nc1C | 10µM | n | n | n | n | n
CC(C)CN1CCCC2(CCN(C(=O)c3cc(C(F)(F)F)cc(C(F)(F)F)c3)CC2)C1 | n | n | n | x | n | x
COc1ccc(NC(=O)Cn2cc(S(=O)(=O)N3CCC(C)CC3)c3ccccc3c2=O)cc1Cl | x | n | u | x | x | x
COc1ccc(Cl)cc1Cn1c(C)c(C(=O)NCc2cccc(C(F)(F)F)c2)sc1=O | x | u | u | x | x | -58.7
CC(=O)Nc1ccc(C(=O)N2CCCCC2c2cc(C(=O)Nc3cccc4c3CCCC4)no2)cc1 (configuration not stated) | x | u | u | x | x | n
Nc1cccnc1Sc1cc(Cl)c(Cl)cc1Cl | n | n | n | n | n | n
COc1ccc(-c2n[nH]c(=S)n2-c2ccc3c(c2)OCCO3)cc1 | 2.8µM | u | u | u | u | n
SMILES | RORgamma inh | TDP1 cell noCPT | DT40 TDP1 CPT | ELG1 repair inh | Gal4-VP16 FLuc | IL-1B inflam inh
Cc1ccc(S(=O)(=O)c2cnc(SCC(=O)Nc3cccc(Cl)c3)nc2N)cc1C | x | 23µM | u | x | x | x
C#CCOCCOCCOCCNc1nc(N2CCN(C(=O)CCCCCCCCCCNC(=O)Cn3cc(CCCCCN)nn3)CC2)nc(N2CCN(C(=O)CCCCCCCCCCNC(=O)[C@@H]([C@H](C)O)n3cc(C)nn3)CC2)n1 | x | u | u | u | x | n
Cc1c(C(=O)NCc2ccccc2C(F)(F)F)sc(=O)n1Cc1cccc(C(F)(F)F)c1 | x | u | u | x | x | n
Cc1ccc(C(=O)Nc2ccccc2C(=O)N2CC(C)OC(C)C2)cc1 (configuration not stated) | x | n | n | x | x | n
COc1ccc(NC(=S)N2CCC(C(=O)c3ccc(C)cc3)CC2)c(OC)c1 | n | 9.2µM | 13µM | n | n | n
O=C(O)c1ccc(NC(=O)c2cccc(N3C(=O)C4C5CCC(C5)C4C3=O)c2)cc1 (configuration not stated) | n | n | n | n | n | n
CCc1c(C)nc(Nc2nc(C)c3cc(OC)ccc3n2)[nH]c1=O | n | 21µM | u | n | n | u
O=c1[nH]cnc2c1ncn2[C@H]1C[C@H](O)[C@@H](CO)O1 | x | u | 13µM | x | x | x
C/C(=N\NC(=O)c1c(Cl)cnn1C)c1cccnc1 | x | n | n | u | x | n
CC(C)n1nccc1NC(=O)Nc1ccccc1 | n | u | n | n | n | n
COc1ccc(C(=O)N(Cc2ccco2)Cc2cccs2)c(O)c1 | n | n | n | n | n | n
CCCCC[C@H](C)N1C[C@@H](COCc2ccccc2)Oc2cc(N3CC[C@H](N(C)C)C3)ccc2S1(=O)=O | x | u | u | x | x | -50
CCNC(=S)N/N=C/c1ccc(C#N)cc1 | 7.1µM | u | n | u | 18µM | n
CCOC(=O)/C=C/S(=O)(=O)c1ccc(NC(C)=O)cc1 | 3.5µM | 2.1µM | 1.3µM | u | 3.5µM | -95
